# Data published in the supplement of paper PMC12282887.
# ± gives the standard deviation of the averaged measurements.
# Assays:
# Experiment in all cases: promoter activity interaction Z-score (Lux/OD deviation from empty-vector control); higher = stronger promoter induction by the compound
# [1] = system: E. coli BW25113 acrABp lux reporter
# Procedure, shortened: (§1)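 At 37°C, E. coli BW25113 reporter cultures in 40 µl LB Lennox in 384-well plates were read for OD600 and luminescence every 30 min for 12 h. Windows were 0–8 h for wild type and 1–9 h for deletion strains, and wells under 10% of the median growth value were removed. The score is the Z-transformed residual of growth-normalised luminescence against a control fit.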
# [2] = system: E. coli BW25113 micFp lux reporter
# Procedure, shortened: as §1
# [3] = system: E. coli BW25113 ompFp lux reporter
# Procedure, shortened: as §1
# [4] = system: E. coli BW25113 robp lux reporter
# Procedure, shortened: as §1
# [5] = system: E. coli BW25113 soxSp lux reporter
# Procedure, shortened: as §1
# [6] = system: E. coli BW25113 tolCp lux reporter
# Procedure, shortened: as §1
# [7] = 17.3 µg/ml, genetic background: wild type
# [8] = 17.3 µg/ml, genetic background: ΔmarA
# [9] = 17.3 µg/ml, genetic background: Δrob
# [10] = 17.3 µg/ml, genetic background: ΔsoxS
# [11] = 34.5 µg/ml, genetic background: wild type
# [12] = 34.5 µg/ml, genetic background: ΔmarA
# [13] = 34.5 µg/ml, genetic background: Δrob
# [14] = 34.5 µg/ml, genetic background: ΔsoxS
# [15] = 69.1 µg/ml, genetic background: wild type
# [16] = 69.1 µg/ml, genetic background: ΔmarA
# [17] = 69.1 µg/ml, genetic background: Δrob
# [18] = 69.1 µg/ml, genetic background: ΔsoxS
# [19] = 138.1 µg/ml, genetic background: wild type
# [20] = 138.1 µg/ml, genetic background: ΔmarA
# [21] = 138.1 µg/ml, genetic background: Δrob
# [22] = 138.1 µg/ml, genetic background: ΔsoxS
smiles,measurement,setting,value
O=C(O)c1ccccc1O [Salicylate],promoter activity interaction Z-score,[1]; [7],-0.103 ± 0.014
same,promoter activity interaction Z-score,[1]; [8],-0.589 ± 0.63
same,promoter activity interaction Z-score,[1]; [9],-0.226 ± 0.24
same,promoter activity interaction Z-score,[1]; [10],-0.152 ± 0.11
same,promoter activity interaction Z-score,[1]; [11],-0.242 ± 0.057
same,promoter activity interaction Z-score,[1]; [12],-0.128 ± 0.11
same,promoter activity interaction Z-score,[1]; [13],-0.178 ± 0.057
same,promoter activity interaction Z-score,[1]; [14],-0.392 ± 0.55
same,promoter activity interaction Z-score,[1]; [15],-0.168 ± 0.043
same,promoter activity interaction Z-score,[1]; [16],-0.559 ± 0.22
same,promoter activity interaction Z-score,[1]; [17],-0.327 ± 0.03
same,promoter activity interaction Z-score,[1]; [18],-0.194 ± 0.22
same,promoter activity interaction Z-score,[1]; [19],1.16 ± 0.76
same,promoter activity interaction Z-score,[1]; [20],0.299 ± 0.12
same,promoter activity interaction Z-score,[1]; [21],0.954 ± 0.4
same,promoter activity interaction Z-score,[1]; [22],1.34 ± 0.39
same,promoter activity interaction Z-score,[2]; [7],0.432 ± 0.15
same,promoter activity interaction Z-score,[2]; [8],-0.066 ± 0.12
same,promoter activity interaction Z-score,[2]; [9],0.521 ± 0.42
same,promoter activity interaction Z-score,[2]; [10],0.0126 ± 0.12
same,promoter activity interaction Z-score,[2]; [11],0.534 ± 0.39
same,promoter activity interaction Z-score,[2]; [12],-0.0684 ± 0.18
same,promoter activity interaction Z-score,[2]; [13],0.624 ± 0.05
same,promoter activity interaction Z-score,[2]; [14],0.176 ± 0.22
same,promoter activity interaction Z-score,[2]; [15],0.858 ± 0.46
same,promoter activity interaction Z-score,[2]; [16],0.0541 ± 0.076
same,promoter activity interaction Z-score,[2]; [17],1.4 ± 0.11
same,promoter activity interaction Z-score,[2]; [18],0.648 ± 0.042
same,promoter activity interaction Z-score,[2]; [19],3.02 ± 0.49
same,promoter activity interaction Z-score,[2]; [20],0.477 ± 0.32
same,promoter activity interaction Z-score,[2]; [21],4.91 ± 0.15
same,promoter activity interaction Z-score,[2]; [22],3.15 ± 0.65
same,promoter activity interaction Z-score,[3]; [7],-0.258 ± 0.037
same,promoter activity interaction Z-score,[3]; [8],-0.336 ± 0.23
same,promoter activity interaction Z-score,[3]; [9],-0.349 ± 0.016
same,promoter activity interaction Z-score,[3]; [10],-0.27 ± 0.18
same,promoter activity interaction Z-score,[3]; [11],-0.259 ± 0.41
same,promoter activity interaction Z-score,[3]; [12],-0.439 ± 0.33
same,promoter activity interaction Z-score,[3]; [13],-0.523 ± 0.35
same,promoter activity interaction Z-score,[3]; [14],0.344 ± 0.3
same,promoter activity interaction Z-score,[3]; [15],-0.272 ± 0.29
same,promoter activity interaction Z-score,[3]; [16],-0.133 ± 0.11
same,promoter activity interaction Z-score,[3]; [17],0.0991 ± 0.22
same,promoter activity interaction Z-score,[3]; [18],0.35 ± 0.33
same,promoter activity interaction Z-score,[3]; [19],0.5 ± 0.64
same,promoter activity interaction Z-score,[3]; [20],-0.462 ± 0.05
same,promoter activity interaction Z-score,[3]; [21],0.991 ± 0.12
same,promoter activity interaction Z-score,[3]; [22],0.357 ± 1.6
same,promoter activity interaction Z-score,[4]; [7],0.135 ± 0.21
same,promoter activity interaction Z-score,[4]; [8],-0.248 ± 0.33
same,promoter activity interaction Z-score,[4]; [9],-0.0314 ± 0.15
same,promoter activity interaction Z-score,[4]; [10],-0.476 ± 0.16
same,promoter activity interaction Z-score,[4]; [11],-0.293 ± 0.019
same,promoter activity interaction Z-score,[4]; [12],0.052 ± 0.1
same,promoter activity interaction Z-score,[4]; [13],-0.218 ± 0.033
same,promoter activity interaction Z-score,[4]; [14],0.365 ± 0.091
same,promoter activity interaction Z-score,[4]; [15],-0.0138 ± 0.24
same,promoter activity interaction Z-score,[4]; [16],-0.259 ± 0.74
same,promoter activity interaction Z-score,[4]; [17],0.387 ± 0.029
same,promoter activity interaction Z-score,[4]; [18],-0.512 ± 0.077
same,promoter activity interaction Z-score,[4]; [19],-0.0563 ± 0.13
same,promoter activity interaction Z-score,[4]; [20],-0.611 ± 0.22
same,promoter activity interaction Z-score,[4]; [21],0.693 ± 0.087
same,promoter activity interaction Z-score,[4]; [22],-0.616 ± 0.21
same,promoter activity interaction Z-score,[5]; [7],0.0635 ± 0.14
same,promoter activity interaction Z-score,[5]; [8],-0.172 ± 0.0058
same,promoter activity interaction Z-score,[5]; [9],-0.0541 ± 0.36
same,promoter activity interaction Z-score,[5]; [10],-0.237 ± 0.017
same,promoter activity interaction Z-score,[5]; [11],-0.0796 ± 0.076
same,promoter activity interaction Z-score,[5]; [12],-0.219 ± 0.049
same,promoter activity interaction Z-score,[5]; [13],-0.0336 ± 0.1
same,promoter activity interaction Z-score,[5]; [14],-0.0124 ± 0.14
same,promoter activity interaction Z-score,[5]; [15],-0.0424 ± 0.045
same,promoter activity interaction Z-score,[5]; [16],-0.126 ± 0.076
same,promoter activity interaction Z-score,[5]; [17],0.239 ± 0.18
same,promoter activity interaction Z-score,[5]; [18],0.207 ± 0.22
same,promoter activity interaction Z-score,[5]; [19],0.0689 ± 0.0036
same,promoter activity interaction Z-score,[5]; [20],0.491 ± 0.041
same,promoter activity interaction Z-score,[5]; [21],0.434 ± 0.012
same,promoter activity interaction Z-score,[5]; [22],0.177 ± 0.4
same,promoter activity interaction Z-score,[6]; [7],-0.0562 ± 0.66
same,promoter activity interaction Z-score,[6]; [8],-0.946 ± 0.55
same,promoter activity interaction Z-score,[6]; [9],0.0451 ± 0.3
same,promoter activity interaction Z-score,[6]; [10],0.372 ± 0.27
same,promoter activity interaction Z-score,[6]; [11],-0.65 ± 0.46
same,promoter activity interaction Z-score,[6]; [12],-0.0216 ± 0.48
same,promoter activity interaction Z-score,[6]; [13],-0.226 ± 0.041
same,promoter activity interaction Z-score,[6]; [14],0.227 ± 0.47
same,promoter activity interaction Z-score,[6]; [15],-0.276 ± 0.26
same,promoter activity interaction Z-score,[6]; [16],-0.251 ± 0.18
same,promoter activity interaction Z-score,[6]; [17],0.839 ± 0.021
same,promoter activity interaction Z-score,[6]; [18],0.668 ± 1.5
same,promoter activity interaction Z-score,[6]; [19],2.05 ± 1
same,promoter activity interaction Z-score,[6]; [20],-0.89 ± 0.018
same,promoter activity interaction Z-score,[6]; [21],1.38 ± 2
same,promoter activity interaction Z-score,[6]; [22],0.806 ± 0.32
